# PubChem BioAssay AID372 (MTDP, 2006)
# The whole screen tested about 100,000 compounds, of which about 770 (0.77%) were called active. Shown is part of a subset that was picked to be rich in actives. Values without a mark were called inactive. No stated cut-off is given here; in the data, active means inhibition above about 50%; inactive means the rest.
# Molecular target: Gag-Pol polyprotein (Human immunodeficiency virus type 1 group M subtype B (isolate HXB2)) (UniProt P04585)
# Experiment: RNase H inhibition, HIV 1 Gag Pol polyprotein, FRET biochemical assay, screening (AID 372)
# Settings: HIV-1 RT RNase H, FRET RNA/DNA substrate fluorescence; at 10 µM; hits give high values
row,SMILES,inhibition
1,COc1ccc2c(c1)C1C=CCC1C(C(=O)O)N2 (stereo not given),25%
2,CCOc1ccc(/C=N/n2c(-c3ccc(OC)cc3)n[nH]c2=S)cc1OC,12%
3,CC(=O)c1ccc(-n2c(C)ccc2C)cc1,0%
4,Cc1cc(C)cc(OC(=O)Cn2c(=O)sc3cccc(Cl)c32)c1,11%
5,Cc1cc(C)cc(-n2c(C)cc(/C=N/NC(=O)c3cccnc3)c2C)c1,13%
6,COC(=O)c1cccc(NC(=O)COc2ccc(Br)c(C)c2)c1,3%
7,COc1ccc(S(=O)(=O)N(CC(=O)NCCSCc2ccc(Cl)cc2)c2cc(C)cc(C)c2)cc1OC,12%
8,Cc1ccccc1C(=O)NC(=S)Nc1cc(-c2nc3ccccc3o2)ccc1Cl,53% (active)
9,Cc1ccc2cccc(OS(=O)(=O)c3ccc(Cl)c(C)c3Cl)c2n1,52% (active)
10,Cc1cc(/C=N/NC(N)=S)c(C)n1-c1ccc(Cl)cc1,23%
11,CC(=O)Nc1ccc(NC(=O)c2cc(Cl)ccc2Cl)cc1,6%
12,Cc1cccc(C2(c3cccc(C)c3)CC2C(=O)Nc2cc([N+](=O)[O-])ccc2O)c1 (stereo not given),30%
13,COc1ccc(CCNC(=O)COc2ccccc2OC)cc1OC,1%
14,O=C(NC(=S)Nc1ccc(O)c(-c2nc3ccccc3s2)c1)c1ccc(Cl)cc1,54% (active)
15,N/C(Cc1ccc([N+](=O)[O-])cc1)=N\OC(=O)c1ccc([N+](=O)[O-])cc1,6%
16,CCC(=O)Nc1cc(-c2nc3cc(Cl)ccc3o2)ccc1C,0%
17,COc1ccccc1/C=N/NC(=O)C(C)Sc1nc(C)cc(C)n1 (stereo not given),14%
18,Cc1cc(C)c(N/C=C(\C#N)c2nc(-c3ccc(Cl)cc3Cl)cs2)c(C)c1,27%
19,Cc1cn(C(=O)C(C)N2C(=O)c3ccccc3C2=O)c(C)n1 (stereo not given),53% (active)
20,O=C(Cc1ccc(Cl)cc1)Nc1ccc2nn(-c3ccc(Cl)cc3)nc2c1,51% (active)

row,SMILES,inhibition
1,COc1ccc(I)cc1S(=O)(=O)Oc1cccc2ccc(C)nc12,25%
2,COc1ccc(CC(=O)Nc2ccc(Br)cc2F)cc1OC,12%
3,CC1=NN(c2ccc(S(N)(=O)=O)cc2)C(=O)/C1=C\c1ccc(-c2cc([N+](=O)[O-])ccc2C)o1,42%
4,CCc1c(C#N)c(N)nc(SCC(=O)c2ccc(Cl)c(Cl)c2)c1C#N,14%
5,CCOc1cc(C(=S)N2CCCCC2)cc(Br)c1O,56% (active)
6,Cc1cccc(NC(=O)C(=O)NNC(=O)c2ccccc2C)c1,4%
7,O=C1NC(=O)N(Cc2ccco2)C(=O)/C1=C\c1ccc(-c2ccc(Cl)c(Cl)c2)o1,41%
8,COc1cc(/C=C2\SC(=S)NC2=O)cc(Br)c1OC,5%
9,CC(C(=O)N1CCOCC1)N1C(=O)c2cccc3cccc(c23)C1=O (stereo not given),19%
10,Cc1ccc(N(CC(=O)O)S(C)(=O)=O)cc1C,0%
11,Cc1ccc2nc(-c3sc(=S)n(-c4ccccc4)c3N)[nH]c2c1,21%
12,S=C(Nc1ccc2nccnc2c1)Nc1cccc2ccccc12,27%
13,O=C1C(Cl)=C(Cl)C(=O)N1c1cc(Cl)ccc1Cl,4%
14,O=C(Cn1c(NCCO)nc2ccccc21)c1cccc2ccccc12,21%
15,COc1ccc(C(=O)CC(C(C)C)C(C=C(C)C)C(=O)c2ccc(OC)cc2)cc1 (stereo not given),29%
16,CC(=O)c1ccc(NC(=S)NC(=O)c2ccc(Br)cc2)cc1,0%
17,O=C(O)C1C2CC=CC2c2cc(Oc3ccccc3)cc3c2N1CC1CC=CC31 (stereo not given),40%
18,COc1ccc(/C=C/C(=O)Nc2c(C(C)C)cccc2C(C)C)cc1Br,7%
19,C=CCN1C(=O)/C(=C/c2ccc(N(C)C)cc2)SC1=S,17%
20,CN(c1ccc(C(=O)N2CCN(c3ccccc3)CC2)cc1)S(=O)(=O)c1ccccc1,6%

row,SMILES,inhibition
1,COc1cc(NC(=O)c2cc(Cl)c(OC)c(Cl)c2)ccc1NC(=O)c1cc2ccccc2o1,52% (active)
2,CSc1nc2ccccc2n1CCOc1ccc(C)cc1,8%
3,O=C(NN1C(=O)/C(=C/c2ccc(O)cc2)SC1=S)c1ccccc1Br,5%
4,O=C(N/N=C/c1coc2ccccc2c1=O)c1cc(O)cc(O)c1,55% (active)
5,CCOc1ccc2ccccc2c1/C=C(\C#N)C(=O)NCc1ccco1,24%
6,COc1cc(/C=c2\sc3nc4c(C)c(C)ccc4n3c2=O)cc(Cl)c1O,31%
7,CC1(C)CC(=O)c2cc(C(=O)NCc3ccccc3)c(=O)n(-c3ccccc3)c2C1,15%
8,COc1ccc(OCC(=O)Nc2ccc3oc(-c4cccc(I)c4)nc3c2)cc1,53% (active)
9,COc1ccc(-c2csc(/C(C#N)=C\Nc3cc(OC)c(Cl)cc3OC)n2)cc1,52% (active)
10,Fc1ccc(CN2CCc3c([nH]c4ccccc34)C2)cc1,0%
11,Cc1ccnc(NS(=O)(=O)Cc2ccccc2)c1,3%
12,COc1ccc(OCC(=O)Nc2ccc3oc(-c4ccncc4)nc3c2)cc1,14%
13,CC1=C(C(=O)OC(C)C)C(c2cccc(F)c2)C2=C(CCCC2=O)N1 (stereo not given),4%
14,Cc1ccc(NC(=O)/C=C/c2ccc(Cl)cc2)cc1,8%
15,CC(=O)Nc1ccccc1NC(=O)c1cccc(F)c1,0%
16,O=C(NC(=S)Nc1ccc(Cl)c([N+](=O)[O-])c1)c1ccc(-c2ccccc2)cc1,13%
17,O=C(NC(=S)Nc1cc(-c2nc3ccccc3s2)ccc1Cl)c1ccccc1,37%
18,O=C(c1cccs1)N1CCN(c2ccc([N+](=O)[O-])cc2)CC1,4%
19,Cc1ccc(/C=C2\C(=O)NC(=S)N(c3ccc(Br)cc3C)C2=O)o1,24%
20,Clc1ccc(-c2nnc(-c3ccc4c(c3)OCO4)o2)c(Cl)c1,3%
